The supplement of paper PMC10849652
About 7,900 targets were measured; listed, in parts, are those with a hit and a random draw of the rest. About 0.6% of all pairs of compound and target were hits.

Columns and labels:
Assay in all cases: log2 fold change, soluble protein after heating vs DMSO (PISA); higher = thermal stabilisation; K562 cells, 10 uM, 30 min; active = over 0.2 and 3.5 SD of the protein, either way, in both replicates (recomputed)
[1] = compound: C1=CC=C(C=C1)[C@H](COC2=CC3=C(C=C2)NC(=O)N3)NC(=O)C4=CC=CN(C4=O)CC5=CC(=C(C=C5)F)F
How it was run: (§1)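 Thermal stability values are relative to control samples and come from duplicates. They are expressed as log2 fold changes. For measurement, K562 cells (2×10^6 cells/mL) received 10 μM compound for 30 min, and aliquots were heated for 3 min over 48°C-58°C, pooled, and extracted at 4°C in PBS with 0.5% NP-40. Soluble protein, the supernatant after 21,000xg for 90 min, was quantified by TMTpro 16plex LC-MS/MS with equalised channel sums.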

[2] = compound: CC1=C(SC2=C1C(=N[C@H](C3=NN=C(N32)C)CC(=O)N)C4=CC=C(C=C4)Cl)C
How it was run: as §1

[3] = compound: CC1=C2C(=CC=C1)N=C(N(C2=O)C3=CC=CC=C3C)CN4C=NC5=C(N=CN=C54)N
How it was run: as §1

[4] = compound: Cc1sc2c(c1C)C(c1ccc(Cl)cc1)=N[C@@H](CC(=O)OC(C)(C)C)c1nnc(C)n1-2
How it was run: as §1

[5] = compound: c1ccc([C@@H]2C[C@H]2NC2CCNCC2)cc1
How it was run: as §1

Measured: log2 fold change

LNPEP (UniProt Q9UIQ6)
inactive: [1] 0.066 | [2] 0.061 | [3] 0.001 | [4] -0.016 | [5] 0.046

MAD2L1 (UniProt Q13257)
UniProt Q13257, sequence (Q13257 whole entry, looked up): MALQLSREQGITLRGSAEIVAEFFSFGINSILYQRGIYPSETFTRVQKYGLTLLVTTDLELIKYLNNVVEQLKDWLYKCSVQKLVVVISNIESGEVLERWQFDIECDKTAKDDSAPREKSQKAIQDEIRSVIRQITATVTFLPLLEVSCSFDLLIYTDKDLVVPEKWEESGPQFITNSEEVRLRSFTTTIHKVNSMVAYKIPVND
inactive: [1] -0.045 | [2] 0.077 | [3] 0.067 | [4] -0.021 | [5] -0.019

MAP2K2 (UniProt P36507)
UniProt P36507, sequence (P36507 whole entry, looked up): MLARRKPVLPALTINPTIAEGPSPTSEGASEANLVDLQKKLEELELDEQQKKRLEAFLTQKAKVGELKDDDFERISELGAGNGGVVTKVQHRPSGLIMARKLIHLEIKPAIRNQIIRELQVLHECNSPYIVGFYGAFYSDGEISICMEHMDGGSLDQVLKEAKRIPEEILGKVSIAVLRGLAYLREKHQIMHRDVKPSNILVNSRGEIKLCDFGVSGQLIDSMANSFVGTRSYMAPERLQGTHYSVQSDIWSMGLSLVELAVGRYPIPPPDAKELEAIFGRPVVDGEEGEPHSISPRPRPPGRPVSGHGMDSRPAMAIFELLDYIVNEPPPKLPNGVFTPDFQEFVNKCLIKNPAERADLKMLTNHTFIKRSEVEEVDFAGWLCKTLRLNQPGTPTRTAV
inactive: [1] 0.034 | [2] 0.065 | [3] 0.073 | [4] -0.027 | [5] -0.067

MEAK7 (UniProt Q6P9B6)
UniProt Q6P9B6, sequence (Q6P9B6 whole entry, looked up): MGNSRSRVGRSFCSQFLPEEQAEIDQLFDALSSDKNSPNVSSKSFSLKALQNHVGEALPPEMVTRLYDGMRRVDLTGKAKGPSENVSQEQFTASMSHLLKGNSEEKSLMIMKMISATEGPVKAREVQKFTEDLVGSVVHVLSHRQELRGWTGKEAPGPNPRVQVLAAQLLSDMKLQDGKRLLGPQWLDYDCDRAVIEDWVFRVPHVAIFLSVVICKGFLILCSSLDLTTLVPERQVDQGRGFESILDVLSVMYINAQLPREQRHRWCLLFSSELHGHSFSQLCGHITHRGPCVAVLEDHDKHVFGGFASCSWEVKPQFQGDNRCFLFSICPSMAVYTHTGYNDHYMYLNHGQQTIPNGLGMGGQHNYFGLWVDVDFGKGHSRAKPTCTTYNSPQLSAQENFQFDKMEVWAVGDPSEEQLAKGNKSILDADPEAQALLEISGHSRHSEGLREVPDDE
inactive: [1] -0.009 | [2] 0.051 | [3] 0.042 | [4] -0.009 | [5] -0.048

KCTD2 (UniProt Q14681)
UniProt Q14681, sequence (Q14681 whole entry, looked up): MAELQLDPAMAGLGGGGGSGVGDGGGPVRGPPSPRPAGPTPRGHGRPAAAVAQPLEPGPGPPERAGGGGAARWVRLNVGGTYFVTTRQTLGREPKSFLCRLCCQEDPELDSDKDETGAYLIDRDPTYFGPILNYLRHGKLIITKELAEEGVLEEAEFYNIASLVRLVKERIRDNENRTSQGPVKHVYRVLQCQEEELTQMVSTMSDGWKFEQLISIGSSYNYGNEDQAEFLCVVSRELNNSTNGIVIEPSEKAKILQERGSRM
inactive: [1] 0.008 | [2] -0.01 | [3] 0.022 | [4] 0.195 | [5] 0.158

KPNA4 (UniProt O00629)
inactive: [1] -0.017 | [2] 0.004 | [3] 0.035 | [4] 0.004 | [5] 0.009

MAPK8 isoform 3 (UniProt P45983)
UniProt P45983, sequence (P45983 whole entry, looked up): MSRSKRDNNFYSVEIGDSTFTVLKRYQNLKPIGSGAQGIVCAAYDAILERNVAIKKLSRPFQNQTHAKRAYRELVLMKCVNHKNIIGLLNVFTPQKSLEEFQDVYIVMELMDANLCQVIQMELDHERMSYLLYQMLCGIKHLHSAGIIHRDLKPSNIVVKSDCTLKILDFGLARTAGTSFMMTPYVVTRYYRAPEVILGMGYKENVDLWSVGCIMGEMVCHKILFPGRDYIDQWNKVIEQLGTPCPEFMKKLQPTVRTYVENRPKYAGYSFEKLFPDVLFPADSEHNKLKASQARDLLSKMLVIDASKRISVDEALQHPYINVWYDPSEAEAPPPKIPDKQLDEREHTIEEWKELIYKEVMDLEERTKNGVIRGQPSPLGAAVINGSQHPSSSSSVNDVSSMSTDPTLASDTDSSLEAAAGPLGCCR
inactive: [1] -0.007 | [2] 0.151 | [3] 0.072 | [4] 0.061 | [5] -0.055

LAMP2 (UniProt P13473)
UniProt P13473, sequence (P13473 whole entry, looked up): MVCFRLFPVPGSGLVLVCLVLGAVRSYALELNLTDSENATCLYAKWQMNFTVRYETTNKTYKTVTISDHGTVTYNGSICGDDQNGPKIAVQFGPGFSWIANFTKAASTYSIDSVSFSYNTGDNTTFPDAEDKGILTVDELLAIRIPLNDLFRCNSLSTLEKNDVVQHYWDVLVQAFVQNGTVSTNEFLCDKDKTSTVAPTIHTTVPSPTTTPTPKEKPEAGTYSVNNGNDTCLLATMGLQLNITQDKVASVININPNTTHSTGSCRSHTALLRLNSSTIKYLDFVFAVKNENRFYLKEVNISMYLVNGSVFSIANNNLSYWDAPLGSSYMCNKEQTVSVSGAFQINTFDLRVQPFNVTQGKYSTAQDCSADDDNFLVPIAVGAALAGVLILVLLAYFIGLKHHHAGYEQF
inactive: [1] 0.022 | [2] -0.006 | [3] -0.041 | [4] -0.078 | [5] 0.074

MAP4 (UniProt P27816)
inactive: [1] 0.028 | [2] -0.017 | [3] -0.058 | [4] 0.003 | [5] 0.037

MAP4 (UniProt E7EVA0)
inactive: [1] -0.009 | [2] -0.15 | [3] -0.095 | [4] 0.096 | [5] 0.005

KIF1B isoform 4 (UniProt O60333)
inactive: [1] -0.035 | [2] 0.027 | [3] 0.042 | [4] -0.025 | [5] -0.048

LMNB2 (UniProt Q03252)
UniProt Q03252, sequence (Q03252 whole entry, looked up): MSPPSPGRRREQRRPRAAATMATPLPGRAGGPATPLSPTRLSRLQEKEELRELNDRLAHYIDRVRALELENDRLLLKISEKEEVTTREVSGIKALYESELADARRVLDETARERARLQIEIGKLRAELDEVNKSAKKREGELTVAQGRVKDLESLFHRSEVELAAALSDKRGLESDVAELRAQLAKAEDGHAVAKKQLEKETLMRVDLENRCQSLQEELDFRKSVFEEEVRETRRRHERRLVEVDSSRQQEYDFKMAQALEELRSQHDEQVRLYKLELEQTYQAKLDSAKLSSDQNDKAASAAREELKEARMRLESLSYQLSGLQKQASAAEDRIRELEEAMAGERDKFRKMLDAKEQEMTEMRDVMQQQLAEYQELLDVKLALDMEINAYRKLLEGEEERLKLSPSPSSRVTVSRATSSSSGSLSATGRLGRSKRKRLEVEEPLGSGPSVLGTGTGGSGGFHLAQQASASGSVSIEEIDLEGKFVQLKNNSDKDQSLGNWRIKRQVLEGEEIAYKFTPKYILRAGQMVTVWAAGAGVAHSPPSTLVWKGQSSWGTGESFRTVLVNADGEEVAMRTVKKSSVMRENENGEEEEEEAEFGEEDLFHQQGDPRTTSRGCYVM
inactive: [1] 0.04 | [2] 0.052 | [3] 0.062 | [4] -0.04 | [5] 0.053

KHDC4 (UniProt Q7Z7F0)
inactive: [1] -0.063 | [2] 0.129 | [3] 0.007 | [4] -0.061 | [5] -0.064

MED16 (UniProt Q9Y2X0)
UniProt Q9Y2X0, sequence (Q9Y2X0 whole entry, looked up): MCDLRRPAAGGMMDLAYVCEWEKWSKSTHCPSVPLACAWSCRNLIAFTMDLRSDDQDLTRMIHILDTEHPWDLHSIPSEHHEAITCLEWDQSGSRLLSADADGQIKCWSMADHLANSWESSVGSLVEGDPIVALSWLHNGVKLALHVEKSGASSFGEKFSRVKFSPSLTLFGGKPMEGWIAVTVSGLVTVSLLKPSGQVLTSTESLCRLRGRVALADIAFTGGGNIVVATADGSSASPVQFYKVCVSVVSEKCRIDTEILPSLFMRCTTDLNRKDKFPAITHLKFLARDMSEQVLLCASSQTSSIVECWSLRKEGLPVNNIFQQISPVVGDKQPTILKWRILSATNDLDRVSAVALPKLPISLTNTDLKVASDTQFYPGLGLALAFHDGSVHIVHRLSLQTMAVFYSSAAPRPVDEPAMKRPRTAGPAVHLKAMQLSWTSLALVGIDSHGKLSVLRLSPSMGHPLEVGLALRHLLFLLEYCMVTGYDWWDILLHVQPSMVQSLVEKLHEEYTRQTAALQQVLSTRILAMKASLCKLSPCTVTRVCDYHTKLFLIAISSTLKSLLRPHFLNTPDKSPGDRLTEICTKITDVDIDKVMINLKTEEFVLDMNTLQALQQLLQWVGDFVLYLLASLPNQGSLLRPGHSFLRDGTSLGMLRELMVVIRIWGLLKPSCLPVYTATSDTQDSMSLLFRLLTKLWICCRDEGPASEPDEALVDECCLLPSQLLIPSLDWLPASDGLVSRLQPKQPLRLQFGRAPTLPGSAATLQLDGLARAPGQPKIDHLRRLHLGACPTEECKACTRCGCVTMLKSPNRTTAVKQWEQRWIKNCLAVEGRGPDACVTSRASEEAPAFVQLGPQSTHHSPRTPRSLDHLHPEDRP
inactive: [1] -0.048 | [2] 0.012 | [3] 0.043 | [4] 0.093 | [5] 0.019

MAST4 (UniProt O15021)
inactive: [1] -0.081 | [2] 0.037 | [3] 0.061 | [4] -0.002 | [5] -0.041

MAPKAPK5 (UniProt Q8IW41)
inactive: [1] 0.042 | [2] 0.001 | [3] 0.015 | [4] -0.069 | [5] -0.009

MFGE8 (UniProt Q08431)
UniProt Q08431, sequence (Q08431 whole entry, looked up): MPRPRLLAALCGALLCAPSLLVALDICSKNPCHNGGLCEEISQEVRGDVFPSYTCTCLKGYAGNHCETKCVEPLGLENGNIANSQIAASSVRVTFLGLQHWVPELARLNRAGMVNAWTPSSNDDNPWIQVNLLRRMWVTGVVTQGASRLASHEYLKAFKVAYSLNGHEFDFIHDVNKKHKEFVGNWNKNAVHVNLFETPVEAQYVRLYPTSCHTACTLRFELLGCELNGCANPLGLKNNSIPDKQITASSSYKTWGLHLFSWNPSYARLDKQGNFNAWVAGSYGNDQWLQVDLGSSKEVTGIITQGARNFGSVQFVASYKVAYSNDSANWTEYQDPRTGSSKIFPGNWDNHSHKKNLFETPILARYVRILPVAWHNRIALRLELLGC
inactive: [1] 0.005 | [2] -0.051 | [3] -0.091 | [4] -0.068 | [5] -0.129

IPO11 isoform 2 (UniProt Q9UI26)
inactive: [1] 0.048 | [2] 0.064 | [3] 0.01 | [4] 0.013 | [5] 0.001

MFF (UniProt Q9GZY8)
UniProt Q9GZY8, sequence (Q9GZY8 whole entry, looked up): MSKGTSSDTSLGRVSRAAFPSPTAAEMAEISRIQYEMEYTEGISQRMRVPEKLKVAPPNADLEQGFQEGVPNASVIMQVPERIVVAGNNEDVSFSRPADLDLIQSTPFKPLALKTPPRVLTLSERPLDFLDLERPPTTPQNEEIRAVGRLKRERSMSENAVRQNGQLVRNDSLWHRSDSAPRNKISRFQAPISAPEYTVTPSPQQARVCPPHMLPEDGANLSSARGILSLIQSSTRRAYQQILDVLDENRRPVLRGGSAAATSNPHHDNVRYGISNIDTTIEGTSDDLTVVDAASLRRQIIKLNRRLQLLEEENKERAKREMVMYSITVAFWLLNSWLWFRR
inactive: [1] -0.013 | [2] 0.041 | [3] 0.064 | [4] -0.017 | [5] -0.001

LARP4 isoform 4 (UniProt Q71RC2)
inactive: [1] 0.069 | [2] -0.071 | [3] 0 | [4] 0.093 | [5] 0.036

MIA2 (UniProt Q96PC5)
inactive: [1] -0.036 | [2] 0.041 | [3] 0.02 | [4] 0.029 | [5] 0.027

LNPK (UniProt Q9C0E8)
UniProt Q9C0E8, sequence (Q9C0E8 whole entry, looked up): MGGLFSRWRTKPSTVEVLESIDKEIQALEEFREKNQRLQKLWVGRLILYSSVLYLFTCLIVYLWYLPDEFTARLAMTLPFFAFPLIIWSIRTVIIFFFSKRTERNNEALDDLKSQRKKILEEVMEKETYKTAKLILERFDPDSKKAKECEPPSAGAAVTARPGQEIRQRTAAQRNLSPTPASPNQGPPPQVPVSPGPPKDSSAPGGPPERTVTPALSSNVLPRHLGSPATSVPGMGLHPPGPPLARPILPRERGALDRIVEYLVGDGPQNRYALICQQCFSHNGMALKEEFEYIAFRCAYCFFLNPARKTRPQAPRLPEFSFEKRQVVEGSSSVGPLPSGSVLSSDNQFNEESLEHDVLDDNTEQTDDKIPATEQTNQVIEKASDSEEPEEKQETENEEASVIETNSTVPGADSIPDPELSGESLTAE
inactive: [1] 0.015 | [2] 0.015 | [3] 0.009 | [4] -0.01 | [5] 0.016

MED25 isoform 3 (UniProt Q71SY5)
inactive: [1] -0.12 | [2] 0.06 | [3] -0.14 | [4] -0.128 | [5] -0.257

KIF3B (UniProt O15066)
inactive: [1] -0.068 | [2] -0.014 | [3] 0.028 | [4] 0.09 | [5] -0.054
